Compound activity: PubChem, National Center for Advancing Translational Sciences (NCATS)
ALOX12 inhib: 12-hLO (ALOX12) enzyme inhibition; purified 12-hLO, xylenol orange hydroperoxide absorbance; Potency, µM (doses to about 57.1 µM), usual class: inhibitors; AID 1452; 150,000 tested, 0.12% active; P18054; also: nearly all actives have a fitted effect of over 55% in size
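Hydroperoxide output read as Fe(III)-xylenol orange absorbance, 573-to-405 nm ratio, after 30 min reaction with 40 uM arachidonic acid. Enzyme: 150 nM purified human 12hLO, 15 min compound preincubation; 25 mM Hepes pH 7.0, room temperature.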
ALDH1A1 block: ALDH1A1 (human) enzyme inhibition. P00352. Purified ALDH1A1, NADH fluorescence, propionaldehyde substrate. Potency, µM (doses to about 75.3 µM), most hits filed as inhibitors. 220,000 tested, 7.3% active; active = well fitted inhibition curve with a large enough effect, not every such curve was filed as active; inconclusive = small, poorly fitted or top-dose-only effect, or another doubt; inactive = no such curve, though single readings can be large or run the other way
Target sequence (P00352 whole entry, looked up): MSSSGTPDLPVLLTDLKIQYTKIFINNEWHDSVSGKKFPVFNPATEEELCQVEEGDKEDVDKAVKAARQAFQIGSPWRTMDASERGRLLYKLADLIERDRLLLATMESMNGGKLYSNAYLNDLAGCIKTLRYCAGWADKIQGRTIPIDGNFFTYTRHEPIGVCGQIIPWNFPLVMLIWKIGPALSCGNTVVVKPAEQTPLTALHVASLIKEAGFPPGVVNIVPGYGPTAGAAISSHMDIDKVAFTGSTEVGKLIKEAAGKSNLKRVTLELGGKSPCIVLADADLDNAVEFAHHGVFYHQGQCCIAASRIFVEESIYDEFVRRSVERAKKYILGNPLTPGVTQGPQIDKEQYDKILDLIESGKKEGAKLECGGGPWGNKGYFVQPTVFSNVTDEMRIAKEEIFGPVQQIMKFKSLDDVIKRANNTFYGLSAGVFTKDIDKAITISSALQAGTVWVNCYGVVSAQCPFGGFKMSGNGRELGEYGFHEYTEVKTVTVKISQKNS
IMPase cell inh: cell-permeable inhibitors of inositol monophosphatase (IMPase); P97697; CHO-M1 cells, IP1 accumulation, HTRF TR-FRET ratio; inhibition (IP1 accumulation), % at 46.1 µM; 120,000 tested, under 10 active; AID 901; active = well fitted curve in the direction sought with a large enough effect in the signal ratio, not every such curve was filed as active; inconclusive = small, poorly fitted or top-dose-only effect, or a change in a side signal; inactive = no such curve, though single readings can be large or run the other way; the % refers to the signal ratio;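 also: cells stimulated with carbachol in lithium chloride buffer; higher means more IMPase inhibition seen as more IP1 and lower FRET ratio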
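Elevated IP1 in lysates lowers TR-FRET signal (665/620 ratio and 620 channel reported). Cells were CHO-M1, given carbachol (50 uM as added) plus 50mM LiCl, pH 7.4, 30 min, 37C; compounds titrated up to 46 uM; AC50 by Hill equation.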
HPGD inh: inhibitors of human 15-hydroxyprostaglandin dehydrogenase (HPGD) | P15428 | purified HPGD, NADH fluorescence kinetic, PGE2 substrate | Potency, µM, actives largely listed as inhibitors | 150,000 tested, 4.3% active; active = well fitted inhibition curve with a large enough effect, not every such curve was filed as active; inconclusive = small, poorly fitted or top-dose-only effect, or another doubt; inactive = no such curve, though single readings can be large or run the other way
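20 nM HPGD preincubated 15 min at room temperature with compound in 50 mM Tris-HCl pH 8, 0.01% Tween 20. Started with 1 mM NAD+ and 30 uM prostaglandin E2; NADH fluorescence (360/450 nm) read 5 times over 30-s intervals, last minus first.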
IMPase Li inh: IMPase inhibition in cells with lithium potentiation; CHO-M1 cells, IP1 TR-FRET (IP-One), carbachol + lithium; Potency, µM (titrated, usually from 59.4 µM), most hits filed as inhibitors; 210,000 tested, 0.35% active; AID 1457;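 also: IP1 builds up when IMPase is blocked and the TR-FRET signal falls; nearly all actives have a fitted effect of over 50% in size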
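CHO-M1, 2000 cells/well, 16–30 h culture; cpd + low Li+, 30 min 37C; lysis with d2-IP1/Eu-anti-IP1 Ab, 10 min RT; TR-FRET 665/620 ratio and 620 channel; AC50 via Hill.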
NPSR antagonist: blocks cAMP signaling of the human neuropeptide S receptor | CHO-NPSR cells, cAMP TR-FRET, antagonist mode | Potency, µM (series often up to 38.3 µM), actives largely listed as inhibitors | Q6W5P4 | AID 1461 | 220,000 tested, 1% active; also: nearly all actives have a fitted effect of over 50% in size
Each line names hits and unclear results; the compound was inactive in the other large screens. A selection: hits, their analogues and other compounds. The true share with any hit is near 8.9%. Unless noted, calls follow the shape of the dose curve; as a rule, active = well fitted curve in the direction sought with a large enough effect; inconclusive = small, poorly fitted or top-dose-only effect, or another doubt; inactive = no such curve, though single readings can be large; an effect the other way counts as inactive or inconclusive.

CCOC(=O)c1c(C)[nH]c(C(=O)CSc2nc(C)cc(C)n2)c1C	ALDH1A1 block 16µM (no result: IMPase cell inh)
Cc1cc(/C=C(\C#N)C(=O)Nc2ccc(F)cc2)c(C)n1-c1ccc(N2CCOCC2)c([N+](=O)[O-])c1	ALDH1A1 block 16µM
S=c1nc[nH]c2c1cnn2-c1ccccc1	ALDH1A1 block 3.2µM (no result: ALOX12 inhib, IMPase cell inh, HPGD inh, IMPase Li inh)
Cc1cc(C(=O)CSc2nnc(-c3cccc(F)c3)n2N)c(C)n1Cc1ccc2c(c1)OCO2	HPGD inh inconclusive
CC(C(=O)O)C1CCC2C3CC=C4CC(O)CC[C@@]4(C)C3CC[C@]12C (stereo partly drawn)	none (no result: IMPase cell inh, NPSR antagonist)
Cc1ccccc1NC(=O)/C(=C/c1ccccc1)c1ccccc1	NPSR antagonist inconclusive
COc1cccc2cc(C(=O)C3=C(O)C(=O)N(CCN4CCOCC4)C3c3cccs3)oc12 (stereo not drawn)	ALDH1A1 block 25.1µM, IMPase Li inh inconclusive
CCN(CC)c1ccc(/C=C(\C#N)c2ccccn2)cc1	ALDH1A1 block inconclusive (no result: IMPase cell inh)
Cc1nc2ncnn2c(C)c1CCC(=O)Nc1ccc(S(=O)(=O)N2CCCCCC2)cc1	ALDH1A1 block 6.31µM, HPGD inh 15.8µM
N#Cc1ccccc1NC(=O)CSc1ccc([N+](=O)[O-])cn1	none (no result: ALOX12 inhib, IMPase cell inh, HPGD inh)
O=C(CSc1nnnn1C1CCCCC1)Nc1ccc(F)cc1	ALDH1A1 block inconclusive (no result: ALOX12 inhib, IMPase cell inh, HPGD inh)
CC(=O)Oc1cc2cccc(OC(C)=O)c(=O)c2c(OC(C)=O)c1OC(C)=O	ALDH1A1 block 4µM (no result: ALOX12 inhib, IMPase cell inh, HPGD inh, IMPase Li inh)
O=S(=O)(c1cccs1)N1CCCc2ccccc21	none
CCCn1c(SCCc2ccccc2)nc2c1c(=O)[nH]c(=O)n2C	ALDH1A1 block inconclusive
CC(C)NCC#CCOc1ccc(Cl)cc1	ALDH1A1 block 2.4µM (no result: ALOX12 inhib, IMPase cell inh, HPGD inh)
COc1cc(/C=N/NC(=S)NC2CC3C=CC2C3)cc(OC)c1OC (stereo not drawn)	ALDH1A1 block 2.5µM, NPSR antagonist inconclusive (no result: ALOX12 inhib, IMPase cell inh, HPGD inh, IMPase Li inh)
CCOCCCN1CN(Cc2ccco2)CNC1=S	ALDH1A1 block inconclusive (no result: ALOX12 inhib, IMPase cell inh, HPGD inh)
Cc1noc2ncnc(Oc3ccc(Cl)cc3Cl)c12	none (no result: ALOX12 inhib, IMPase cell inh, HPGD inh)
CCN(CC)C(=O)C1CCN(S(=O)(=O)c2ccc(C3CNC(=O)C3)cc2)CC1 (stereo not drawn)	none
CC1(C)CC2CC(C)(CN2C(=O)c2ccc([N+](=O)[O-])cc2)C1 (stereo not drawn)	ALDH1A1 block inconclusive (no result: ALOX12 inhib, IMPase cell inh, HPGD inh)
O=[N+]([O-])c1ccc2nc(-c3ccccc3)oc2c1	ALDH1A1 block inconclusive (no result: ALOX12 inhib, IMPase cell inh, HPGD inh)
CC(=O)c1cc(F)c(N2CCN(C(=O)Cc3ccccc3)CC2)cc1C	ALDH1A1 block 8.91µM, HPGD inh 22.4µM
O=C(NC(=S)N1CCN(c2ccc([N+](=O)[O-])cc2)CC1)c1ccccc1	ALDH1A1 block inconclusive (no result: ALOX12 inhib, IMPase cell inh, HPGD inh)
O=C(O)/C=C/C(=O)Nc1ccc(S(=O)(=O)N2CCCC2)cc1	ALDH1A1 block 22.4µM (no result: ALOX12 inhib, IMPase cell inh, HPGD inh)
O=C(O)CCSc1nc2ccccc2s1	ALDH1A1 block 25µM, HPGD inh inconclusive
Cc1ccc(C)c(N(CC(=O)N/N=C/c2ccc(-c3ccc([N+](=O)[O-])cc3)o2)S(=O)(=O)c2ccccc2)c1	ALDH1A1 block inconclusive, IMPase Li inh inconclusive, NPSR antagonist inconclusive
CCOC(=O)Cc1cnc(NC(=O)CSc2nc(C)cc(C)n2)s1	none (no result: ALOX12 inhib, IMPase cell inh, HPGD inh)
O=C(C1=C(O)C(=O)N(CCc2ccccc2)C1c1cccnc1)c1ccco1 (stereo not drawn)	ALDH1A1 block 18µM, IMPase cell inh inconclusive, IMPase Li inh 4.5µM, NPSR antagonist inconclusive
COc1ccccc1CNC(=O)CC(C)C	HPGD inh 25µM
COCCN(C(=O)Nc1ccc(OC)cc1OC)C1CCN(C(C)=O)CC1	none
COc1ccccc1CNC(=O)COc1ccccc1OC	NPSR antagonist inconclusive
C(=N\Nc1nc(-c2cccnc2)nc2ccccc12)/c1ccccc1	none (no result: ALOX12 inhib, ALDH1A1 block, IMPase cell inh, HPGD inh, IMPase Li inh)
Cc1ccc(-c2noc(C3CCCN(C(=O)c4c(F)cccc4F)C3)n2)cc1 (stereo not drawn)	ALDH1A1 block inconclusive, NPSR antagonist inconclusive
COc1ccc(NC(=O)C2CCCO2)cc1Cl (stereo not drawn)	ALDH1A1 block inconclusive, HPGD inh 16µM
CCOC(=O)N1CCC2(CC1)C(C#N)=C(N)Oc1n[nH]c(CSc3ccc(C)cc3)c12	none
O=C(O)C1=C[C@H](c2ccccc2)C[C@H](OCc2ccc(CO)cc2)O1	none (no result: ALOX12 inhib, IMPase cell inh, HPGD inh)
